# Most compounds without a hit are left out; they make up all but 6.6% or so of the library.
# GDH-TPI counter: GDH-TPI coupling enzyme inhibitors, primary screen, artefact control for M. tuberculosis FBA inhibitor project, biochemical, absorbance, full deck; GDH-TPI coupled enzyme counterscreen, NADH absorbance; inhibition, % at 4.8 µM; 360,000 tested, 1.2% active; in the data active = inhibition above about 30%;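 note: 0% = DMSO wells and 100% = wells lacking the enzyme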
# FBA Mtb inh: Mtb FBA enzyme inhibitors, primary screen, biochemical, fluorescence, strain H37Rv. Fructose-bisphosphate aldolase (Mycobacterium tuberculosis (strain ATCC 25618 / H37Rv)), …. purified M. tuberculosis FBA, fluorescence read-out. inhibition, % at 1 µM. 360,000 tested, 2.3% active; in the data active = inhibition above about 27%;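 note: 0% = vehicle and 100% = reference inhibitor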
# Anthrax LF prot: Bacillus anthracis LF protease inhibitors, primary screen, biochemical, multiplex microsphere, MLPCN library. inhibition, % at 10 µM. multiplex microsphere protease cleavage assay. 360,000 tested, 0.12% active; note: plate controls were buffer without enzyme for full effect and enzyme alone for no effect
# Target sequence (P15917 whole entry, looked up): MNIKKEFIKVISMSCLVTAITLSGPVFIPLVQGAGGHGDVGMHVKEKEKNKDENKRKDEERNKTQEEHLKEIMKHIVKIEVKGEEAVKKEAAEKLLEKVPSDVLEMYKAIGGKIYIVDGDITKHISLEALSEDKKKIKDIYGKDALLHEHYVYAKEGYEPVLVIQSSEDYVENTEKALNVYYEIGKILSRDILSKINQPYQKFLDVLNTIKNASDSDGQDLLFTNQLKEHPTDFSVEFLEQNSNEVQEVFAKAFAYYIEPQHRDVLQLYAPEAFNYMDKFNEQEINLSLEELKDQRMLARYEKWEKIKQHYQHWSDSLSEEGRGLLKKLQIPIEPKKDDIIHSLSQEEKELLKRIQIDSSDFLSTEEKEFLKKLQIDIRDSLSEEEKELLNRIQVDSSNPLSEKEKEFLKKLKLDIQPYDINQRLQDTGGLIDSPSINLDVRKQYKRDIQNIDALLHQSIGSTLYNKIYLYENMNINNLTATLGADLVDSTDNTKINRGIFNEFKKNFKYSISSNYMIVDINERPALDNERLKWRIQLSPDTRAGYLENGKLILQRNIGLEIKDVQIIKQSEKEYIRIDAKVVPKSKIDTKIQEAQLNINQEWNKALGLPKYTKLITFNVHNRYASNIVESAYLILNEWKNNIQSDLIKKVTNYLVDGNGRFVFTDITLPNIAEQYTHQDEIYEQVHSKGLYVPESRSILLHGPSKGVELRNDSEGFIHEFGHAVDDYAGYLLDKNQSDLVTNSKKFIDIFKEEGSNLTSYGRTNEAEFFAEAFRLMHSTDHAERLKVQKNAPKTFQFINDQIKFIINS
# BoNT-A LC inh2: BoNT/A light chain protease inhibitors, primary screen, biochemical, flow cytometry, MLPCN library. Botulinum neurotoxin type A light chain protease (Clostridium botulinum A str. ATCC 3502). multiplex microsphere protease substrate cleavage. inhibition, % at 10 µM. 360,000 tested, 0.17% active. AID 588499, 2011; note: plate controls were buffer without enzyme for full effect and enzyme alone for no effect
# BoNT F protease: BoNT/F light chain protease inhibitors, primary screen, biochemical, flow cytometry, MLPCN library | Botulinum neurotoxin type F light chain protease (Clostridium botulinum) | Multiplex microsphere protease cleavage assay | inhibition, % at 10 µM | 360,000 tested, 0.22% active | AID 588497, 2011; in the data active = inhibition above about 35%, passing the limit was not always enough; inconclusive = no clear call, values can overlap the other calls; note: plate controls were buffer without enzyme for full effect and enzyme alone for no effect
# Bead autofluor: flagged as autofluorescent in microsphere protease counterscreen; compound autofluorescence counterscreen, microsphere flow cytometry; active compounds read high; fluorescence intensity (no concentration beside the values); 360,000 tested, 3.1% active; in the data active = fluorescence intensity above about 16000; inconclusive = no clear call, values can overlap the other calls
# * hit, by the source's call; ? = inconclusive; . = not tested or not shown; + = active, no number. Cut-off read from the data, not from the text of the source, unless noted: active = inhibition above about 30%; inconclusive = no clear call, values can overlap the other calls; inactive = below that.
SMILES,GDH-TPI counter,FBA Mtb inh,Anthrax LF prot,BoNT-A LC inh2,BoNT F protease,Bead autofluor
O=C(O)CCCCCn1c(SCc2cc(=O)n3ccccc3n2)nc2ccsc2c1=O,19.4,7.9,-1.7,0.6,5.0,2014
COc1ccc(NC(=O)CN(C)S(=O)(=O)c2ccccc2)cc1,-2.5,1.1,-3.6,0.2,0.5,20336*
N#Cc1c(NCCN)nc(NCc2ccccc2)c2c1CCN(Cc1ccccc1)C2,7.5,4.9,-4.3,3.7,-53.4,2702
CC(C)CN(c1ccccc1)S(=O)(=O)c1nnc(NC(=O)c2ccco2)s1,34.8*,5.5,0.7,-0.4,-2.4,4452
COc1ccc(/C=C/C(=O)Nc2nc(N)n(-c3ccccc3)n2)cc1,33.5*,-2.5,-0.3,0.0,8.9,2416
O=C(NCC1CCCO1)C(c1ccc(F)cc1)N(C(=O)Cn1nnc(-c2ccc(F)cc2)n1)c1cccc(O)c1 (stereo unspecified),5.9,8.2,-0.7,-0.4,0.1,3388
Nc1ccc(-c2nc3c(Cl)c(N)ccc3[nH]2)cc1,38.4*,+,-16.7,0.5,-59.6,2698
Cc1ccc(NC(=S)N(Cc2ccc(Cl)cc2)Cc2ccc(C(=O)O)cc2)cc1Cl,1.9,-2.0,-5.8,-0.6,-1.8,3211
CN(CC(=O)NCCc1ccc(F)cc1)Cc1cccc(Cl)c1,-0.9,1.5,-6.2,-0.5,-8.9,4711
O=C(CN1CCN(Cc2ccccc2)CC1)NCCNc1ccc([N+](=O)[O-])cn1,23.2,-0.1,-2.7,-0.7,-10.9,4281
C=CCNC(=S)NNC(=O)c1ccc(OC(C)C)cc1,2.9,3.4,-8.6,-1.1,-11.5,9572
CCCn1c(O)c(/C=C2\C=NN=C2c2ccccc2)sc1=S,12.2,-6.1,0.3,-2.6,-8.0,25085*
O=c1c2ccccc2n(CC(O)CN2CCCCC2)c2ccccc12 (stereo unspecified),3.9,108.5*,10.1,5.3,-20.1,4376
O=C(CCCCCN1C(=O)c2cccc3cccc(c23)C1=O)NCc1cccnc1,14.8,10.1,-10.0,-1.2,33.9,4120
CC(=O)CC(c1ccccc1)S(=O)(=O)c1ccc([N+](=O)[O-])cc1 (stereo unspecified),0.4,-3.3,-2.6,-5.2,-26.7,6152
Cc1ccc(CN(C)C(=O)CSc2nnc3n2CCCCC3)c(C)c1,17.8,3.0,-2.4,0.3,-3.5,3048
CCCCNCC#CCOc1cc(C)ccc1C(C)C,-2.8,-0.4,-7.3,1.2,-12.3,4613
O=C(NC1CC1)c1cc2cc3ccccc3nc2s1,14.3,0.1,3.7,2.2,1.7,5181
COc1ccc(S(=O)(=O)N(C)CC(=O)N2CCC(C(N)=O)CC2)cc1Cl,-0.6,4.5,-0.4,?,-4.8,21013*
CCN(c1ccc(C)cc1C)S(=O)(=O)c1nnc(NC(=O)c2ccco2)s1,26.9,7.2,-0.5,0.8,4.9,4340
O=C(/C=C/N1CCOCC1)c1ccc(-c2ccccc2)cc1,38.0*,-4.8,-1.8,-0.2,-0.4,9964
COC(=O)c1cc(CC(=O)c2ccc(O)cc2O)c(C)o1,35.9*,1.0,-2.1,-0.6,-2.8,11443
Cc1ccc(N/C(N)=N/c2nc(CSc3ccc(C)cc3)cc(=O)[nH]2)cc1,7.6,5.2,0.4,-1.6,-1.7,23020*
Cc1ccc(S(=O)(=O)N(C)c2ccc(C(=O)N(C)Cc3nc4ccccc4c(=O)[nH]3)cc2)cc1,12.5,1.5,5.3,3.8,7.3,5501
O=S(=O)(c1ccc(Cl)cc1)N1CCC(n2cnc3cc(C(F)(F)F)ccc32)CC1,7.0,-0.5,0.2,-1.1,-1.5,16517*
SMILES,GDH-TPI counter,FBA Mtb inh,Anthrax LF prot,BoNT-A LC inh2,BoNT F protease,Bead autofluor
CC(C)CNC(=S)NNC(=O)c1ccc(OC(F)F)cc1,3.8,-0.3,-0.5,0.1,-0.5,23366*
N#Cc1ccc(/C=N/NC(=S)Nc2ccc(S(=O)(=O)N3CCOCC3)cc2)cc1,40.1*,0.4,-5.8,0.8,0.6,4309
CC(C)(C)c1ccc(-c2noc(CNC(=O)c3ccco3)n2)cc1,3.7,1.1,-3.9,-0.6,-3.0,5315
CNC(=O)COc1ccc(Nc2nnc(-c3ccc(C)c(S(N)(=O)=O)c3)c3ccccc23)cc1,21.0,0.3,-0.9,-1.4,-34.6,3935
CCOC(=O)N1CCC(NC(=O)c2cc(S(=O)(=O)N3CCOCC3)ccc2F)CC1,0.7,-1.0,1.1,-0.7,0.0,20906*
CC1=C(C(=O)OC(C)C)[C@@H](c2ccc(C)o2)NC(=O)N1,-3.2,-1.4,0.8,0.5,-0.2,2278
FC(F)(F)c1nc(=S)c2ccccc2[nH]1,10.5,4.7,-1.7,-0.4,2.9,4365
COc1ccc2cc3cc(C(=O)N4CCCCCC4)oc3nc2c1,38.9*,85.9*,1.9,-1.5,6.5,5249
Cc1ccsc1/C=C(\CC(=O)O)c1nc2ccccc2o1,43.6*,3.0,1.6,-3.2,-0.8,4784
COc1ccc(S(=O)(=O)N2CCN(C(=O)C3CC3)CC2)cc1Br,1.1,0.1,-2.2,-3.6,2.8,?
O=C(CCCCCn1c(=S)[nH]c2ccccc2c1=O)N1CCC2(CC1)OCCO2,10.2,-0.5,1.1,2.7,7.5,21724*
COc1cc(/C=C(/C(=O)c2cccs2)c2nc3ccccc3[nH]2)cc(OC)c1O,43.4*,-11.6,5.5,-0.6,-3.1,10232
CSc1ccc(/C=N/NC(=O)c2sccc2C)cc1,45.1*,-1.6,-3.3,1.7,6.9,7225
Cc1noc(C)c1-c1nnc(-c2ccc(OC(F)(F)F)cc2)o1,-1.1,-0.3,-13.0,0.2,-2.6,5634
CCOC(=O)c1ccc(NC(=O)CSCCC(=O)O)cc1,2.2,-0.4,-6.0,-0.2,0.5,4347
CCOC(=O)CSc1nc2sc3c(c2c(=O)n1C1CCCCC1)CCN(C)C3,39.2*,20.5,48.6*,74.2*,15.4,4970
COc1ccc(S(=O)(=O)N2CCCC(C(=O)NCc3ccccc3)C2)cc1 (stereo unspecified),4.7,-2.7,-7.0,-2.7,-8.8,3458
Cc1ccccc1-c1noc(CCC(=O)NCC2CCCO2)n1 (stereo unspecified),0.0,0.7,-2.0,3.4,6.2,22713*
Cc1ccnc(N2C(=O)OC(C)(C)C2(C)O)c1 (stereo unspecified),7.3,-3.7,0.5,-0.1,-0.9,16787*
Cc1ccc(C(=O)N2NC(c3ccc(F)cc3)C3C(=O)N(c4ccc(C)c(C)c4)C(=O)C32)cc1 (stereo unspecified),7.9,2.9,-9.6,-0.9,-12.9,4514
